Screens from PubChem BioAssay.
MEKK2wt PB1 HTS – raises or lowers MEK5 binding to wildtype human MEKK2 PB1 domain; Q9Y2U5; bead flow cytometry, Alexa488-MEK5 binding to MEKK2 WT; actives lie on both sides; binding response (% of control), % at 10 µM; 1.1% of 290,000 active; AID 1531; in the data active means binding response below about 67% or above about 130%
MEKK3 PB1 HTS – modulators (inhibitors or enhancers) of MEK5 binding to human MEKK3 PB1 domain; Q99759; bead-based flow cytometry, Alexa488-MEK5 binding to MEKK3; actives lie on both sides; 0 = blocked by unlabeled MEK5, 100 = vehicle; binding response (% of control), % at 10 µM; 1.4% of 290,000 active; AID 1529;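 active means binding response more than 3 SD above or below the average of its plate-row segment, actives on both sides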;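 further: Alexa488 bead fluorescence after subtracting the streptavidin-only scavenger bead signal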
MEKK2mut PB1 HTS – signal of MEK5 binding to mutant human MEKK2 PB1 domain; bead flow cytometry, Alexa488-MEK5 binding to MEKK2 mutant; percent response, % at 10 µM; 0.35% of 290,000 active; in the data active means percent response above about 24%, passing the limit was not always enough
UBC13 polyUb – blocks human UBC13 polyubiquitin chain formation; P61088; TR-FRET; 0.47% of 330,000 active; AID 485273; inhibition, % at 20 µM; in the data active means inhibition above about 45%, passing the limit was not always enough
Target sequence (P61088 whole entry, looked up): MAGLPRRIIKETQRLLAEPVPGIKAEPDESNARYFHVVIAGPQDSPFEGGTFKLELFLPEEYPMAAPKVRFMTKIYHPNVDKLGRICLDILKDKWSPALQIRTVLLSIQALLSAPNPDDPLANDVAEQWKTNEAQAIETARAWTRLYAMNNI
MEKK2wt confirm – raises or lowers MEK5 binding to wildtype human MEKK2, retest; binding response (% of control), % at 10 µM; 2.4% of 5,900 active; bead flow cytometry, Alexa488-MEK5 binding to MEKK2 WT; actives lie on both sides; shares compounds with MEKK3 PB1 HTS; AID 1892; in the data active means binding response below about 16% or above about 210%; inactive means in between
MEKK2mut confirm – signal of MEK5 binding to mutant human MEKK2, retest | shares compounds with MEKK3 PB1 HTS | bead flow cytometry, Alexa488-MEK5 binding to MEKK2 mutant | percent response, % at 10 µM | 2% of 5,900 active | AID 1893; in the data active means percent response mostly above about 71%, no sharp cut-off; inactive means mostly below about 38%;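 further: higher means compound restores mutant binding toward wildtype level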
MEKK3 confirm – MEKK3-MEK5 PB1 inhibition, single concentration confirmation. shares compounds with MEKK3 PB1 HTS. binding response (% of control), % at 10 µM. AID 1894. 1.8% of 5,900 active. bead flow cytometry, Alexa488-MEK5 binding to MEKK3; active compounds read low;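 active means binding response below 72% of control, or above a set upper limit, though filed actives all read lower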;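 further: 100% = DMSO only wells and 0% = binding blocked by excess unlabeled MEK5; lower values mean stronger disruption of MEK5 binding to MEKK3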
Active calls of the source: *; · = no result shown; [ ] = another dose, or the depositor's remark. Rows were chosen to be rich in hits. Some 2.3% of all compounds tested hit in one or more screens of this group.

SMILES | MEKK2wt PB1 HTS | MEKK3 PB1 HTS | MEKK2mut PB1 HTS | UBC13 polyUb | MEKK2wt confirm | MEKK2mut confirm | MEKK3 confirm
CC(=O)OCC(=O)C1=CCC2C3CCC4=CC(=O)C=CC4(C)C3(F)C(OC(C)=O)CC12C (configuration not stated) | 37*[inhibitor] | 62*[inhibitor] | -2 | -16 | 103 | 0 | 102
Cc1cc(C)cc(OC(C)C(=O)Nc2ccc(S(=O)(=O)Nc3cc(C)nc(C)n3)cc2)c1 (configuration not stated) | 110 | 105 | 4 | -14 | · | · | ·
COc1cc(CCCN2C(=S)NC[C@@H]2Cc2ccccc2)cc(OC)c1OC | 0.0*[inhibitor] | 1.0*[inhibitor] | 2 | 9 | 102 | 0 | 104
COC(=O)Cc1ccc(NC(=S)N2CCN(c3cc(Cl)ccc3C)CC2)cc1 | 103 | 107 | 3 | -1 | · | · | ·
O=C(NC1CCCC1)C(=O)N(c1ccccc1F)C(C(=O)NCC1CCCO1)c1cccs1 (configuration not stated) | 94 | 100 | -2 | 0 | · | · | ·
CN1CCN(C(=O)/C(=C\c2cccs2)NC(=O)c2ccco2)CC1 | 108 | 134* | 0 | -17 | 107 | 7 | 107
CS/C(N)=N/N=C/c1cc(Br)cc(Br)c1O | 128 | 129* | 26 | 12 | 100 | 2 | 100
CC(=O)Nc1ccc(S(=O)(=O)NCc2ccc3[nH]c(C)cc3c2)cc1 | 72*[inhibitor] | 80*[inhibitor] | -9 | 15 | 83 | 2 | 94
Cc1cccc(CN2CCN(CC(=O)NCCCN3CCN(c4ccc(F)cc4)CC3)C2=O)c1 | 180* | 111 | 34 | 30 | 146 | 25 | 108
CCNc1ccc(C(=O)OCC(=O)NC(=O)NCC(C)C)cc1[N+](=O)[O-] | 98 | 99 | 5 | -6 | · | · | ·
CCOP(=O)(c1ccccc1)C(O)c1ccc(F)cc1 (configuration not stated) | 107 | 144* | 0 | 2 | 61 | -16 | 86
Cc1cc(S(=O)(=O)N2CCCOC2CNC(=O)C(=O)NCc2ccco2)ccc1F (configuration not stated) | 97 | 107 | -5 | 8 | · | · | ·
CC(=O)n1c(=O)oc2ccccc21 | · | · | · | -1 | · | · | ·
CN(C)CCCNCCCNC(=O)/C(=N\O)c1ccccc1 | 107 | 110 | 8 | 4 | · | · | ·
CCOC(=O)N1CCN(C(=O)c2ccc3c(=O)n(-c4ccc(F)cc4)c(=S)[nH]c3c2)CC1 | 0.0*[inhibitor] | 1.0*[inhibitor] | -21 | 9 | 94 | -1 | 87
Cc1cc(C)c2c(N)c(C(=O)Nc3ncc(C)s3)sc2n1 | 102 | 103 | 5 | 3 | · | · | ·
c1ccc(-c2sc3ccccc3c2-c2ccc(OCCN3CCCCC3)cc2)cc1 | · | · | · | 43 | · | · | ·
CCCC(=O)Nc1nc2nc(-c3ccccc3)cc(-c3ccccc3)n2n1 | 0.0*[inhibitor] | 0.0*[inhibitor] | -17 | 16 | 103 | 9 | 106
O=C(NCCN1CCCCCC1)C1CCN(S(=O)(=O)N2CCOCC2)CC1 | 131 | 107 | 39* | -1 | 139 | 27 | 112
COc1ccccc1C(=O)C1CCCN(C(=O)c2cccnc2SC)C1 (configuration not stated) | 632* | 128* | 541* | 12 | 100 | -1 | 99
COc1cccc(C(=O)OCC(=O)c2c(N)n(C)c(=O)n(C)c2=O)c1 | · | · | · | 1 | · | · | ·
CSc1cccc(CN2CCC(CO)(Cc3cccc(C(F)(F)F)c3)CC2)c1 | 138* | 105 | 17 | 5 | 126 | 17 | 108
CCCn1c(C)cc(C(=O)COC(=O)c2ccc[nH]c2=O)c1C | 106 | 130* | 0 | -10 | 97 | -2 | 102
c1ccc(CSc2ccc(-c3cccs3)nn2)nc1 | 103 | 105 | 0 | 4 | · | · | ·
Cc1nn(C)cc1CN(C)Cc1ccc(OCC(O)CN2CCCCC2)cc1 (configuration not stated) | 121 | 98 | 17 | 4 | · | · | ·
C#CCOCCOCCOCCNc1nc(N2CCN(C(=O)[C@H]([C@@H](C)CC)n3cc([C@@H](N)CO)nn3)CC2)nc(N2CCN(C(=O)[C@H](Cc3cc4ccccc4[nH]3)n3cc([C@@H](N)Cc4ccc(O)cc4)nn3)CC2)n1 | 155* | 100 | 4 | 98* | 231* | 114* | 107
C#CCOCCOCCOCCNc1nc(N2CCN(C(=O)[C@H]([C@@H](C)CC)n3cc([C@@H](N)CO)nn3)CC2)nc(N2CCN(C(=O)[C@H](Cc3ccc(O)cc3)n3cc([C@@H](N)CC(C)C)nn3)CC2)n1 | 116 | 75 | 3 | 9 | · | · | ·
O=C(CSCc1ccccc1Cl)Nc1c[nH]c(=O)[nH]c1=O | 101 | 101 | -1 | 8 | · | · | ·
O=C(CC(Nc1ccccc1Cl)C(=O)O)c1ccccc1 (configuration not stated) | 113 | 130* | 1 | -16 | 99 | 2 | 103
